# About 79,000 compounds went through this panel and 15% of them were active in at least one assay; those are over-represented in the sample as a whole. A number with no mark means an inactive call. Activity calls are given as the source filed them. Cut-off read from the data, not from the text of the source: active = growth inhibition above about 70%; inactive = the rest.
# Test: NCI Yeast Anticancer Drug Screen. Data for the wt1 strain (AID 149);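 note: 0% = growth of vehicle-treated wt1 cultures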
# Settings: S. cerevisiae wt1 strain (SPY 50644) growth inhibition, stronger effect = higher value
# Protocol: Growth inhibition of yeast strains with defined genetic alterations is measured as a screen for potential anti-cancer activity. Selected strains with alterations in DNA damage repair or cell cycle control were exposed to compounds and growth inhibition was measured relative to vehicle treated controls. The strain used in this assay is wt1
Compound,growth inhibition (at 1.2 µM) [%],growth inhibition (at 3.7 µM) [%],growth inhibition (at 11.0 µM),growth inhibition (at 33.0 µM),growth inhibition (at 100.0 µM)
CC(C)(CN1CCCCC1)C(=O)/C=C/c1c(Cl)cccc1Cl,10,15,32%,93% (active),97% (active)
CC(=O)CCC1=C(C)C(=O)C(=O)C(C)=C1O,-4,-8,-3%,7%,80% (active)
CC1(C)CC(=O)C(C=NC(=S)C(N)=S)=C(O)C1,-30,-39,-37%,-16%,21%
COC1/C=C\C=C(/C)C(=O)NC2=CC(=O)C(=O)C(=C2O)CC(C)CC(OC)C(O)C(C)/C=C(\C)C1OC(N)=O (stereo not given),10,-17,86% (active),95% (active),94% (active)
COc1cc(OC)c(CSCC(NC(=O)OCC2c3ccccc3-c3ccccc32)C(=O)O)c(OC)c1 (stereo not given),1,9,55%,96% (active),99% (active)
NC(CCCCCCCCCCCCC(N)C(=O)c1ccccc1)C(=O)c1ccccc1 (stereo not given),-4,-12,75% (active),95% (active),95% (active)
O=C(O)c1ccccc1C(=O)OC1CCc2ccccc2C1 (stereo not given),-5,-7,-80%,-1%,27%
O=C(O)c1c2ccc(Cl)cc2nc2[nH]c(=O)[nH]c(=O)c12,-37,-35,-44%,-38%,-18%

# Source: PubChem BioAssay (NCI)
